Results: publication PMC7862700, “An all-to-all approach to the identification of sequence-specific readers for epigenetic DNA modifications on cytosine”

How the values were obtained:
Assay in all cases: DAPPL (digital affinity profiling via proximity ligation, sequencing); 10 mM Tris-HCl pH 7.5, 50 mM NaCl, 1 mM DTT, 4% glycerol, room temperature, 30 min; GST-TFs on glutathione beads, 16-mer random dsDNA library, 0.1% formaldehyde crosslink after washing; high values mean tight binding
FEV = target: T1, FEV (Homo sapiens, UniProt Q99581 1-238); details: protein: recombinant; tags: N-terminal GST; dsDNA, one strand shown
T1 sequence: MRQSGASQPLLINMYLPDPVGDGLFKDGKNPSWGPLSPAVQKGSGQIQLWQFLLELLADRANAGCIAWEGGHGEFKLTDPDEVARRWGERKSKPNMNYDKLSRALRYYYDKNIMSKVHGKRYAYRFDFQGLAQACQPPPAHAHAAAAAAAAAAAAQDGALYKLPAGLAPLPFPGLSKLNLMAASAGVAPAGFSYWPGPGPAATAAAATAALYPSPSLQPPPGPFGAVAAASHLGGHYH
Outline: (§1)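 Binding signal is each hexamer's read frequency for a factor divided by its frequency in the tag-only sample. The factors were GST-fused human transcription factors from yeast, captured on glutathione beads, DNA-barcoded and pooled with that sample. Pools were incubated with 200 nmole of a random double-stranded 16-mer DNA library in Tris/NaCl/DTT/glycerol buffer at room temperature for 30 min, then washed, crosslinked with 0.1% formaldehyde, proximity-ligated with BsaI/T4 ligase (1 h, 37 °C), PCR-amplified and sequenced on an Illumina NextSeq500.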

ETV5 = ETV5 (Homo sapiens, UniProt P41161 1-510); details: protein: recombinant; tags: N-terminal GST; dsDNA, one strand shown
Chain of ETV5 (P41161 whole entry): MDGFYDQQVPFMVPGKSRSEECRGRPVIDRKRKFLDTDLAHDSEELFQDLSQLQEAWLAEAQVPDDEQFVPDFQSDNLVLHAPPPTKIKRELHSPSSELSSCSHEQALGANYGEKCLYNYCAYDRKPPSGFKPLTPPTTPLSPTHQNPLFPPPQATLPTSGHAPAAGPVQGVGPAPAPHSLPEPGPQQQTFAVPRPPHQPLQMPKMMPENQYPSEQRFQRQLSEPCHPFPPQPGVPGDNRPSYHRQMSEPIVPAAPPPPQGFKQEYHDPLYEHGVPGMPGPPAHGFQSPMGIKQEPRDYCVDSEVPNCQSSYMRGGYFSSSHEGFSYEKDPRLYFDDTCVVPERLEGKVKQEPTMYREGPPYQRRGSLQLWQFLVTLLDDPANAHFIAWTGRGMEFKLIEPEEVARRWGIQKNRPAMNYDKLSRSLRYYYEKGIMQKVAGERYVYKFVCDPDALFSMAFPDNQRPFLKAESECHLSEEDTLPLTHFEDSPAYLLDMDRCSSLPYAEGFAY
Outline: as §1

HSF1 = HSF1 (Homo sapiens, UniProt Q00613 1-529); details: protein: recombinant; tags: N-terminal GST; chain copies: 3; dsDNA, one strand shown
Chain of HSF1 (Q00613 whole entry): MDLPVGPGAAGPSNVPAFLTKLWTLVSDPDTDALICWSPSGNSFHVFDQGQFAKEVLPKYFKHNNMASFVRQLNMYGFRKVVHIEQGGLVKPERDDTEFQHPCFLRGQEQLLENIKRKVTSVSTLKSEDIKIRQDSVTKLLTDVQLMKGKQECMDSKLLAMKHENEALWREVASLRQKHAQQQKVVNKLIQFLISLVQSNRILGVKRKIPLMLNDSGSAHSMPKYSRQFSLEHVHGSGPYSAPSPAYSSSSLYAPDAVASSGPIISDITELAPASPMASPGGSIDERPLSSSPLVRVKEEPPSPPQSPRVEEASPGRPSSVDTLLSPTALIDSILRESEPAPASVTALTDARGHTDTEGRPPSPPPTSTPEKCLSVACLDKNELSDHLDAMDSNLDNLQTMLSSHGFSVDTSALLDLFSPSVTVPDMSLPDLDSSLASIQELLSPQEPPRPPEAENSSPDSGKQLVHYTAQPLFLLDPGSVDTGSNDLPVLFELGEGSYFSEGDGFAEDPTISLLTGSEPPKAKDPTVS
Outline: as §1

SPIC = target: T2, SPIC (Homo sapiens, UniProt Q8N5J4 1-248); details: protein: recombinant; tags: N-terminal GST; dsDNA, one strand shown
T2 sequence: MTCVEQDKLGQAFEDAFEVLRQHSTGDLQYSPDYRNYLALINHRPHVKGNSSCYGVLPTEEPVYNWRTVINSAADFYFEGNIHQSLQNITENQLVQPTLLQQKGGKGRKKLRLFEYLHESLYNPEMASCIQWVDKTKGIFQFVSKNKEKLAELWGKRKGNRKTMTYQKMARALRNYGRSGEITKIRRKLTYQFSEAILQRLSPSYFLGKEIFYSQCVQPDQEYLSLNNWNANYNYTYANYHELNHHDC
Outline: as §1

ELF4 = ELF4 (Homo sapiens, UniProt Q99607 1-663); details: protein: recombinant; tags: N-terminal GST; dsDNA, one strand shown
Chain of ELF4 (Q99607 whole entry): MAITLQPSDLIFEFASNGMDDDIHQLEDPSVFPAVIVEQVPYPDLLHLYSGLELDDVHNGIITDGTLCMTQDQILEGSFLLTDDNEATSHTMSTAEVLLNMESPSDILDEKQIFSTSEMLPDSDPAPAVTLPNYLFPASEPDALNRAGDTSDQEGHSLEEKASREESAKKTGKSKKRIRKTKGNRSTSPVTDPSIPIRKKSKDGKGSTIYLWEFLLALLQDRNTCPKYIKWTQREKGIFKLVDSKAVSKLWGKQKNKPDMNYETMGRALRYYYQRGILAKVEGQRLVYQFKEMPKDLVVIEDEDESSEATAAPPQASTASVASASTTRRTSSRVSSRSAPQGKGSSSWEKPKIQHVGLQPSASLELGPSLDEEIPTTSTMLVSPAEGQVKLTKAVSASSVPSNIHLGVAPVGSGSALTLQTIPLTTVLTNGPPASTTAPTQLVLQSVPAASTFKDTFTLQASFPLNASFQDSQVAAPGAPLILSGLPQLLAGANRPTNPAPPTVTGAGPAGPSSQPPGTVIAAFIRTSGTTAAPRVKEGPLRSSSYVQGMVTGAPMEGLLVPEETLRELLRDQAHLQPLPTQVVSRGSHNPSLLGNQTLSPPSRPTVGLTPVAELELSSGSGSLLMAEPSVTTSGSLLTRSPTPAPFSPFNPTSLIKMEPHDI
Outline: as §1

ELK4 = target: T3, ELK4 (Homo sapiens, UniProt P28324-2 1-405); details: protein: recombinant; tags: N-terminal GST; dsDNA, one strand shown
T3 sequence: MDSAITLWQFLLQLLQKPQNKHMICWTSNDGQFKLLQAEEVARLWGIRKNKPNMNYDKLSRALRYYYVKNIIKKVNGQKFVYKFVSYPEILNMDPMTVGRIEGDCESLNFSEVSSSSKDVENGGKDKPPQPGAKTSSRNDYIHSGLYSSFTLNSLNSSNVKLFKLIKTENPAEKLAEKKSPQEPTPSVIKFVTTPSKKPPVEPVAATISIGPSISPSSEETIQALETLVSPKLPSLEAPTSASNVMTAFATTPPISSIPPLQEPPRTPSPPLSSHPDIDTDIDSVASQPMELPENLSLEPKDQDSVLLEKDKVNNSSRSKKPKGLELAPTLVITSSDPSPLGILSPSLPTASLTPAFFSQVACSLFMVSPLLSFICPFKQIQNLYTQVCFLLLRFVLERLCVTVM
Outline: as §1

ETV2 = target: T4, ETV2 (Homo sapiens, UniProt O00321 1-342); details: protein: recombinant; tags: N-terminal GST; dsDNA, one strand shown
T4 sequence: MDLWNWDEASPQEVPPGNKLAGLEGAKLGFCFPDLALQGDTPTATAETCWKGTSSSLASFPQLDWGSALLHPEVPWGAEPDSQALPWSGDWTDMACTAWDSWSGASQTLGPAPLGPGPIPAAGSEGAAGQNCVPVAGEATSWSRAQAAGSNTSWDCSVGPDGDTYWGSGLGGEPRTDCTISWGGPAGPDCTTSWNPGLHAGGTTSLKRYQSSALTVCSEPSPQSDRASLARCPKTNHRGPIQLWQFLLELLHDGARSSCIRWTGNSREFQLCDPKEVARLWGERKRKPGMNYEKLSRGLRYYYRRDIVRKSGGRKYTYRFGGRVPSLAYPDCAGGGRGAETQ
Outline: as §1

ELF3 = target: T5, ELF3 (Homo sapiens, UniProt P78545 1-371); details: protein: recombinant; tags: N-terminal GST; dsDNA, one strand shown
T5 sequence: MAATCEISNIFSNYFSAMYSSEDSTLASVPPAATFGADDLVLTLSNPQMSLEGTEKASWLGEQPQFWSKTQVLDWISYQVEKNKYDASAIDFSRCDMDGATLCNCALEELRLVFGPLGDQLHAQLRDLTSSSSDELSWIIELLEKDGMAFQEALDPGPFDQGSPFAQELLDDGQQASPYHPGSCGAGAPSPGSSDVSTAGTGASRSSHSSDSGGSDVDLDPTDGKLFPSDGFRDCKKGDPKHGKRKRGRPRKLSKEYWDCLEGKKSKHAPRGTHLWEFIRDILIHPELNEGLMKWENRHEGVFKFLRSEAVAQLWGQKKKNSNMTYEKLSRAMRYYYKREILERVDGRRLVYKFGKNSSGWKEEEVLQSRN
Outline: as §1

CRX = CRX (Homo sapiens, UniProt O43186 1-299); details: protein: recombinant; tags: N-terminal GST; dsDNA, one strand shown
Chain of CRX (O43186 whole entry): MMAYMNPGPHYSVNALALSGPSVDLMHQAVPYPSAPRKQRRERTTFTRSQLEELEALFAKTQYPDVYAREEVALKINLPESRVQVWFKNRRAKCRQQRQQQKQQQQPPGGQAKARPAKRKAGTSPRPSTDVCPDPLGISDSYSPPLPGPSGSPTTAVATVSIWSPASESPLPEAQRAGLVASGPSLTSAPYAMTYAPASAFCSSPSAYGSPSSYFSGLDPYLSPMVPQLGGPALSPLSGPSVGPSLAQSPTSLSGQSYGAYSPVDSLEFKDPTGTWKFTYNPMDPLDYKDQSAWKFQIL
Outline: as §1

ETV1 = ETV1 (Homo sapiens, UniProt P50549 1-477); details: protein: recombinant; tags: N-terminal GST; dsDNA, one strand shown
Chain of ETV1 (P50549 whole entry): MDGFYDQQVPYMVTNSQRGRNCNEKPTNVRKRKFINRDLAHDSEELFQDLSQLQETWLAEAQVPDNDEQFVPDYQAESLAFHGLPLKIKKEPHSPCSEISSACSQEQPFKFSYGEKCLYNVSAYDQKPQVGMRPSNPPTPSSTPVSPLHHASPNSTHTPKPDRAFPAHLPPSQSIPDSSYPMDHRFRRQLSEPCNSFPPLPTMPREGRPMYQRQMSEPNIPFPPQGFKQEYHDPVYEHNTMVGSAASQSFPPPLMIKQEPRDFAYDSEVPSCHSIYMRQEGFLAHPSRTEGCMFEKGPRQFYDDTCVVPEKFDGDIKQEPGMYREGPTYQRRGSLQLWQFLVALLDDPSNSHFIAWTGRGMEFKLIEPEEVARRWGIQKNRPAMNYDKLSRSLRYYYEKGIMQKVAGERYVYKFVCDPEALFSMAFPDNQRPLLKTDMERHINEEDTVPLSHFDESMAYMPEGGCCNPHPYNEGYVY
Outline: as §1

ERF = target: T6, ERF (Homo sapiens, UniProt P50548 1-548); details: protein: recombinant; tags: N-terminal GST; dsDNA, one strand shown
T6 sequence: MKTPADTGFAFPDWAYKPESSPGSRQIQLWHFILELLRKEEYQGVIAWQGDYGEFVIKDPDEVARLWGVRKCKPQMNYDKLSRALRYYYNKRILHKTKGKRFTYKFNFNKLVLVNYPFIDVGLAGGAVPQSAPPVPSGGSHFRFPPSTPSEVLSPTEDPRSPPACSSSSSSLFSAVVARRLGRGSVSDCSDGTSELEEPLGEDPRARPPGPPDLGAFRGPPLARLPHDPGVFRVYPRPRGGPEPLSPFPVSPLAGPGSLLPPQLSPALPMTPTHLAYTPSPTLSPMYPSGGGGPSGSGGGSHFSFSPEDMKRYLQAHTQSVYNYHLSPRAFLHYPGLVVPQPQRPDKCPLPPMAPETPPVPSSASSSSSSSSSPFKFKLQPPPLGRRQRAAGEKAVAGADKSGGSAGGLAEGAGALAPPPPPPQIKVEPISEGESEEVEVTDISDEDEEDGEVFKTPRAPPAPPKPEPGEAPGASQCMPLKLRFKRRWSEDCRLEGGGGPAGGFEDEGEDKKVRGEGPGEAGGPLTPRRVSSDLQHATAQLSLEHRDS
Outline: as §1

ETV3L = target: T7, ETV3L (Homo sapiens, UniProt Q6ZN32 1-361); details: protein: recombinant; tags: N-terminal GST; dsDNA, one strand shown
T7 sequence: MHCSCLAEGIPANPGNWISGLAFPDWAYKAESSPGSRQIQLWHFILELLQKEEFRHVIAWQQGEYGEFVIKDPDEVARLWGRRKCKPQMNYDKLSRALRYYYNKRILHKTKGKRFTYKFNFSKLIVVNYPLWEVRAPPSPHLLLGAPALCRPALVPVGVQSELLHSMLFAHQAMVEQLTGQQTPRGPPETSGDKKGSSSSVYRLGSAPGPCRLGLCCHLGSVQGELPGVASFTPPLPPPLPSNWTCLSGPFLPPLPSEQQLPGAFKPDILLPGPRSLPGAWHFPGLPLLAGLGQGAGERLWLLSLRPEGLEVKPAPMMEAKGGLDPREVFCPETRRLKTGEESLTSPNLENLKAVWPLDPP
Outline: as §1

ETS2 = target: T8, ETS2 (Homo sapiens, UniProt P15036 1-469); details: protein: recombinant; tags: N-terminal GST; dsDNA, one strand shown
T8 sequence: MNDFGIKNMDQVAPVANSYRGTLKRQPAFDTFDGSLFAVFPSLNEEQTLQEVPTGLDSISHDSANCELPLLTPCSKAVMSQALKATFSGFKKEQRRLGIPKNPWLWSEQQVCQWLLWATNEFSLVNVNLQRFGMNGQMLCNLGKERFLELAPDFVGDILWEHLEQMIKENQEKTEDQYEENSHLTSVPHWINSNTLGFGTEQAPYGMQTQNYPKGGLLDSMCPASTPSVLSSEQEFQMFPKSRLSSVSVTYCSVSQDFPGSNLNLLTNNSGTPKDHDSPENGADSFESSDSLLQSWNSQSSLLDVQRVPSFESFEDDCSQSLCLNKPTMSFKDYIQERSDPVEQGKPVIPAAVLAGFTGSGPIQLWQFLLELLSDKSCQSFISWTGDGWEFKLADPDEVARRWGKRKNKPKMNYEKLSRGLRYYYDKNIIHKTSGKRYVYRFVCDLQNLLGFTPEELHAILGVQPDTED
Outline: as §1

SPDEF = target: T9, SPDEF (Homo sapiens, UniProt O95238 1-335); details: protein: recombinant; tags: N-terminal GST; dsDNA, one strand shown
T9 sequence: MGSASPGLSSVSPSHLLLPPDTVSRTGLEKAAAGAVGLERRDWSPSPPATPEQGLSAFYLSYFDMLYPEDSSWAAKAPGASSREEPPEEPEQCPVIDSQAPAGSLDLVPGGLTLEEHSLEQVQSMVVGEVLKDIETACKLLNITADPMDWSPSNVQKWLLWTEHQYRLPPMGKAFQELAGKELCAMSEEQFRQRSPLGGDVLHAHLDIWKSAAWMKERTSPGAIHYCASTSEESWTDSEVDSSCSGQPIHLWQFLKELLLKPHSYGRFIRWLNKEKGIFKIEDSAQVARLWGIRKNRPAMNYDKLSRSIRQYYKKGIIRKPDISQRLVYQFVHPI
Outline: as §1

ETV7 = target: T10, ETV7 (Homo sapiens, UniProt Q9Y603 1-341); details: protein: recombinant; tags: N-terminal GST; dsDNA, one strand shown
T10 sequence: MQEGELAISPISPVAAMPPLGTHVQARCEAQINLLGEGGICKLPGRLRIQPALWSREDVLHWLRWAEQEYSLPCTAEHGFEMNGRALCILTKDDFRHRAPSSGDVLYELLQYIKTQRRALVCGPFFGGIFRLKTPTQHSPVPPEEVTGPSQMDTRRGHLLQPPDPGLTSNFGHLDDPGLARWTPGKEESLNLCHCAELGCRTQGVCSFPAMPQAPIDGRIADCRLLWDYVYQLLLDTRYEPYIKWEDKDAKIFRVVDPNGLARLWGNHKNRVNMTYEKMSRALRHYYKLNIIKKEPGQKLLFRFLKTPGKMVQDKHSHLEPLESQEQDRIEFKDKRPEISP
Outline: as §1

ELF5 = target: T11, ELF5 (Homo sapiens, UniProt Q9UKW6-2 1-255); details: protein: recombinant; tags: N-terminal GST; dsDNA, one strand shown
T11 sequence: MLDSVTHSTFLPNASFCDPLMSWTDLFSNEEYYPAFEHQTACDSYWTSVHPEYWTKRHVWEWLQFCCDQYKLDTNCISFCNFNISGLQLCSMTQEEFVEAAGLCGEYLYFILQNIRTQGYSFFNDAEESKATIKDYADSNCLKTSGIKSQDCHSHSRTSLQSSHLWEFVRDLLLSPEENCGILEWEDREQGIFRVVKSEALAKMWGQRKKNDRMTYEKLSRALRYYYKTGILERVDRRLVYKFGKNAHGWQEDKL
Outline: as §1

ETV3 = target: T12, ETV3 (Homo sapiens, UniProt P41162-2 1-143); details: protein: recombinant; tags: N-terminal GST; dsDNA, one strand shown
T12 sequence: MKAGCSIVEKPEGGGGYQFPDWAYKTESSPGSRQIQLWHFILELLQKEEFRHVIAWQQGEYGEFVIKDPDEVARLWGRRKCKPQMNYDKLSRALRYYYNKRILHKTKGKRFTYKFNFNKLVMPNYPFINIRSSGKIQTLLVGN
Outline: as §1

ETV6 = ETV6 (Homo sapiens, UniProt P41212 1-452); details: protein: recombinant; tags: N-terminal GST; dsDNA, one strand shown
Chain of ETV6 (P41212 whole entry): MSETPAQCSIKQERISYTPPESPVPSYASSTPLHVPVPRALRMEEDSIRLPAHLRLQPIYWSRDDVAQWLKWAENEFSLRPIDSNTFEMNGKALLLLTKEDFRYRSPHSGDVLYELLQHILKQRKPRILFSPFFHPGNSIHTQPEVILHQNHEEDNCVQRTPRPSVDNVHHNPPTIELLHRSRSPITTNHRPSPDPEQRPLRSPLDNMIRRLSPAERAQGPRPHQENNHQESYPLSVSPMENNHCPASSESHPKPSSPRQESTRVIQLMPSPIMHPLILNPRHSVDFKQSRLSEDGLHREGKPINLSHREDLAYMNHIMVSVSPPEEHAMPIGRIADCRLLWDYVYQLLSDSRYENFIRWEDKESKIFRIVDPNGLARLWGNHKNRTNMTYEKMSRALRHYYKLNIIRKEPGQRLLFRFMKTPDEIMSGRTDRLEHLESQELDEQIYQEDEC
Outline: as §1

CTTTTA
binding signal (FEV): 1.36 fold enrichment (6-mer frequency, TF over GST control)
binding signal (ETV5): 1.29 fold enrichment (6-mer frequency, TF over GST control)
binding signal (HSF1): 1.3 fold enrichment (6-mer frequency, TF over GST control)
binding signal (SPIC): 1.49 fold enrichment (6-mer frequency, TF over GST control)
binding signal (ELF4): 1.43 fold enrichment (6-mer frequency, TF over GST control)
binding signal (ELK4): 1.21 fold enrichment (6-mer frequency, TF over GST control)
binding signal (ETV2): 1.28 fold enrichment (6-mer frequency, TF over GST control)
binding signal (ELF3): 1.34 fold enrichment (6-mer frequency, TF over GST control)
binding signal (CRX): 1.61 fold enrichment (6-mer frequency, TF over GST control)
binding signal (ETV1): 1.41 fold enrichment (6-mer frequency, TF over GST control)
binding signal (ERF): 1.39 fold enrichment (6-mer frequency, TF over GST control)
binding signal (ETV3L): 1.42 fold enrichment (6-mer frequency, TF over GST control)
binding signal (ETS2): 1.32 fold enrichment (6-mer frequency, TF over GST control)
binding signal (SPDEF): 1.18 fold enrichment (6-mer frequency, TF over GST control)
binding signal (ETV7): 1.42 fold enrichment (6-mer frequency, TF over GST control)
binding signal (ELF5): 1.21 fold enrichment (6-mer frequency, TF over GST control)
binding signal (ETV3): 1.4 fold enrichment (6-mer frequency, TF over GST control)
binding signal (ETV6): 1.31 fold enrichment (6-mer frequency, TF over GST control)
